Results on 87 sequences are retold here after the supplement of paper PMC3334620.

In all, about 33,000 sequences were measured (“E-score (-0.5 to 0.5)”: median about -0.012, highest 2% from about 0.29 on). The sample holds the highest values, similar sequences and a random draw of the others, so the mix is not that of the screen.

The target in this experiment is T1, Ybr033w (UniProt P38073).
T1 sequence: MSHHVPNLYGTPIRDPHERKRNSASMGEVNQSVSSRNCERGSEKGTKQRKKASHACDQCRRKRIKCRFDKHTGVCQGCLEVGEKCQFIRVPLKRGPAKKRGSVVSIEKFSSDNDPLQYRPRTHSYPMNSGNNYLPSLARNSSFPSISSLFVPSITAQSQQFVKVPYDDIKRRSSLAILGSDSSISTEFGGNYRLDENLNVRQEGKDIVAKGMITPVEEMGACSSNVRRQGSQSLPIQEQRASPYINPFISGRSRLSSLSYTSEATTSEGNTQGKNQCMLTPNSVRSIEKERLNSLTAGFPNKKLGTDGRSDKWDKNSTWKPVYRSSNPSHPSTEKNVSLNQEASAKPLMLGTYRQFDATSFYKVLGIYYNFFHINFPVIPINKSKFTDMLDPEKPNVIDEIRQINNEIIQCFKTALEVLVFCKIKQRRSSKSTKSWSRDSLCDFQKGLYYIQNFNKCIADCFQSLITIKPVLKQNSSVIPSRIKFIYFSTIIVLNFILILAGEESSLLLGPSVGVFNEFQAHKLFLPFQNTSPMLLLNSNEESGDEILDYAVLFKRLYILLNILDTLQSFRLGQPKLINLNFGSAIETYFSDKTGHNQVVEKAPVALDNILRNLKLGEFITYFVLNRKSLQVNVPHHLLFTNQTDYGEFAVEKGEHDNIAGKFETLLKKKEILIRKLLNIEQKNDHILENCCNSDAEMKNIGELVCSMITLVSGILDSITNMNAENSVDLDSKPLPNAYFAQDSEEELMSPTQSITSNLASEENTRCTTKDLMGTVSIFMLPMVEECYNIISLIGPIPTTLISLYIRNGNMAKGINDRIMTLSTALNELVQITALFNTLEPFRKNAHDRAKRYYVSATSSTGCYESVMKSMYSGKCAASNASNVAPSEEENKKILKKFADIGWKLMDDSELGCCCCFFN
The experiment can be described thus: PBM E-score (8-mer binding enrichment) (E-score (-0.5 to 0.5)); higher = stronger / more preferred TF binding. The note with it: protein concentration: 200 nM; construct: GST-full length. The method, boiled down: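 Detection of bound protein used fluorescent anti-GST, with scans normalised by masliner. The proteins were GST-tagged yeast transcription factors applied at about 100-200 nM to universal all-10-mer Agilent arrays made double-stranded by primer extension. Each ungapped eight-base word, pooled with its reverse complement, was scored with an E-score from the Universal PBM Analysis Suite.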
As for ATAATCCA, the “PBM E-score” value is 0.327.
In the case of AACTACCG, the “PBM E-score” value is 0.0353.
TTAGATAA: the “PBM E-score” value came to 0.218.
For CAGTATCA, the “PBM E-score” value was -0.0137.
For ATTGATGG, the “PBM E-score” value was 0.213.
For the sequence ATGGGGTG, the “PBM E-score” value came out at -0.195.
With AAAGTTGC, the “PBM E-score” value was 0.0307.
With TAATAACA the figure was 0.226.
Regarding GTGATAAA, the “PBM E-score” value is 0.102.
Turning to GTAATAGA, the “PBM E-score” value was determined as 0.17.
In the case of ACTCAACA, the “PBM E-score” value came to 0.146.
Regarding ACAATATA, the “PBM E-score” value stood at 0.264.
For GGTTAAAA, the “PBM E-score” value amounted to 0.0924.
For the sequence ATTTTGTA, the “PBM E-score” value is 0.246.
For the sequence GACAGAGA, the “PBM E-score” value came out at -0.066.
With CCGCCTGA the figure was -0.172; with AACTGAGA, 0.0375.
As to AAGTACTG, the “PBM E-score” value is 0.112.
As to TTAAAAAA, the “PBM E-score” value worked out at 0.306.
The value for AAAAAAAC was 0.24; that for AATATTCT was 0.248; that for GTGGATCA was 0.0654.
The value for GGATAAAC was 0.456; that for AAAAATTA was 0.302; that for GTAAATTA was 0.193.
With CAGGCTGA the figure was -0.237; with AAAAAACA, 0.242.
For GGAAGAAA, the “PBM E-score” value amounted to 0.34.
In the case of AGACTGCC, the “PBM E-score” value is -0.219.
As to TATTGCAA, the “PBM E-score” value was 0.246.
Consider ATTTCCGA, for which the “PBM E-score” value is 0.247.
The value for CGTTATTC was 0.175; that for GAAAACCC was -0.0428; that for ATTGATCC was 0.466.
With CAGAAAAA, the “PBM E-score” value is 0.0895.
With ATGTGGAA, the “PBM E-score” value was 0.235.
Take GTTCCGAA: the “PBM E-score” value is 0.29.
As to AGCAGGAA, the “PBM E-score” value is 0.0849.
With GACCGGTC the figure was -0.181; with CAAAAGTA, 0.16; with GATTAAAA, 0.311.
For TATTGGCA, the “PBM E-score” value was 0.0828.
GCCGTTTA: the “PBM E-score” value came to 0.0411.
Turning to CGTATTTC, the “PBM E-score” value was 0.0631.
Consider TCTAATAA, for which the “PBM E-score” value was determined as 0.291.
For AGTAATTA, the “PBM E-score” value came to 0.232.
With TGTTCTAA, the “PBM E-score” value is 0.181.
On to CAGTTTGA, for which the “PBM E-score” value came to 0.206.
The value for GCATACTA was 0.0596; that for TAAAGTTA was 0.358.
The value for ATAGAGCG was -0.117; that for AATATCAC was 0.239.
AAAAATAG: the “PBM E-score” value was found to be 0.296.
Consider GGGAAAAC, for which the “PBM E-score” value came out at 0.0792.
The value for AAACGGAA was 0.341.
Regarding AAAAAATC, the “PBM E-score” value was 0.248.
As for CGGATATA, the “PBM E-score” value was determined as 0.345.
ATTGAATA: the “PBM E-score” value worked out at 0.305.
The value for ACACCGAT was -0.185; that for ACTTCATG was -0.118; that for ATAGCGGC was -0.106.
With AAGCTAAA, the “PBM E-score” value came out at 0.107.
The value for CTCGTCTA was -0.0771; that for CAATTTAA was 0.27.
In the case of AGCCTCTA, the “PBM E-score” value is -0.114.
With ATTGAATC the figure was 0.0535; with CCACTTCA, -0.0798.
AATATATG: the “PBM E-score” value came to 0.204.
Take TAAACTAA: the “PBM E-score” value was 0.271.
For GCGCGCGA, the “PBM E-score” value is 0.111.
For the sequence AATTTTGC, the “PBM E-score” value is 0.142.
With ACACTCTA the figure was 0.121.
Regarding AGAAGAAC, the “PBM E-score” value is 0.171.
In the case of GATTAACA, the “PBM E-score” value turned out to be 0.396.
For ACTCTAAC, the “PBM E-score” value is 0.17.
The value for CGGACAAG was -0.0192; that for AATTAACA was 0.295; that for TCGATAAA was 0.167.
The value for AATTTCCC was 0.226.
On to AACAACTT, for which the “PBM E-score” value was found to be 0.291.
With ATTAACAA the figure was 0.382; with ACTAGGGA, -0.159; with ACGGAAAG, 0.0247.
The value for AAAAAAAA was 0.353; that for GAAGACTC was -0.0221; that for AAATTGTC was 0.192.
With AAATCCGA the figure was 0.12.
